The panel holds about 83,000 compounds, 20% with a hit somewhere; the sample as a whole holds those more often.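 Step 1: grow cells in 96-well plates. Step 2: add test compound at a single concentration. Step 3: incubate 48 h. Step 4: record percent growth.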 Values without a mark were called inactive. Active and inactive are the calls of the source. How the source made its calls: active means growth percent below 10; inactive means the rest.
How the values were obtained:
Assay in all cases: NCI-60 one-dose screen, 48 h (100 = growth as untreated, 0 = no growth, -100 = all killed)
SK-MEL-2 melanoma = details: 10 µM unless noted
EKVX NSCLC = details: 10 µM unless noted
SN12C renal = details: 10 µM unless noted
UO-31 renal = details: 10 µM unless noted
TK-10 renal = details: 10 µM unless noted
ACHN renal = details: 10 µM unless noted
CAKI-1 renal = details: 10 µM unless noted
CCRF-CEM leukemia = details: 10 µM unless noted
MOLT-4 leukemia = details: 10 µM unless noted
RPMI-8226 leukemia = details: 10 µM unless noted
OVCAR-8 ovarian = details: 10 µM unless noted
OVCAR-5 ovarian = details: 10 µM unless noted
OVCAR-4 ovarian = details: 10 µM unless noted
SK-OV-3 ovarian = details: 10 µM unless noted
IGROV1 ovarian = details: 10 µM unless noted
OVCAR-3 ovarian = details: 10 µM unless noted
HS 578T breast = details: 10 µM unless noted
A498 renal = details: 10 µM
HL-60(TB) leukemia = details: 10 µM unless noted
SR leukemia = details: 10 µM unless noted

SMILES	growth (SK-MEL-2 melanoma)	growth (EKVX NSCLC) [%]	growth (SN12C renal) [%]	growth (UO-31 renal)	growth (TK-10 renal)	growth (ACHN renal)	growth (CAKI-1 renal) [%]	growth (CCRF-CEM leukemia)	growth (MOLT-4 leukemia)	growth (RPMI-8226 leukemia)	growth (OVCAR-8 ovarian)	growth (OVCAR-5 ovarian) [%]	growth (OVCAR-4 ovarian)	growth (SK-OV-3 ovarian) [%]	growth (IGROV1 ovarian)	growth (OVCAR-3 ovarian)	growth (HS 578T breast) [%]	growth (A498 renal)	growth (HL-60(TB) leukemia)	growth (SR leukemia)
CCn1nccc1NC(=O)C(=O)c1cn(Cc2ccc(F)cc2)c2cccc(OC)c12	48.2%	81.6	86.9	47.5%	120%	85.3%	98.6	76.6%	66.4%	59.9%	92.2%	96.8	94.8%	100	3.65% (active)	94%	89			
COC(=O)[C@@H](C)C[C@H](Cc1ccccc1)NC(=O)c1nc([C@@H](C[C@H](C(C)C)N(C)C(=O)[C@@H](NC(=O)[C@H]2CCCCN2C)C(C)C)OC(C)=O)sc1C	26.5%	33.9	18.3	44.5%	31.1%	24.5%		7.82% (active)	11.1%	18.2%	15%	41.4	50.6%	29.9	22.7%	-37.8% (active)	13.7	-19.3% (active)	-43.5% (active)	4.24% (active)
Cn1cc(-c2csc(-c3cn(CCN4CCOCC4)c4ccc(F)cc34)n2)c2cccnc21	15.8%	37.5	61.4	11%	55.7%	17.7%		12.4%	4.03% (active)	0.0619% (active)	4.93% (active)	75.3	30.5%	78.7	21%	32.3%	60.4	68.1%	1.01% (active)	33.7%
CC1=C(CCCOC(=O)CN)C2=C(C)C3(CC3)[C@@](C)(O)C(=O)C2=C1	102%	95.8	81.3	73.3%	102%	97.4%		81.1%	84.5%	88.8%	73.8%	114	85%	51.3	32.8%	101%	93.9	94.7%	75.2%	94.7%
CN1C(=O)C(=Cc2cn(CCCCCCn3c4ccccc4c(=O)c4ccccc43)c3ccccc23)C(=O)N(C)C1=O	92.8%	96.2	104	65.6%	111%	92.9%		109%	97.5%	103%	95.2%	77	95.2%	87	90.5%	102%	101	110%	79.3%	77%
CC(=O)O[C@H](C[C@H](C(C)C)N(C)C(=O)[C@@H](NC(=O)[C@H]1CCCCN1C)C(C)C)c1nc(C(=O)NC2CCC(C(=O)O)CC2)cs1 (stereo partly specified)	37.4%	57.8	13.4	76.4%	73.8%	86.8%		12.8%	30.9%	23.8%	59.9%	85.7	72%	50.9	52.9%	2.22% (active)	24.2	35.8%	-22.2% (active)	22.3%
Clc1ccc(N2COOC3(OOC2)C2CC4CC(C2)CC3C4)cc1	87.4%	64.2	66.9	-92.1% (active)	27.2%	29.4%		-50.3% (active)	56.9%	35.6%		70.4	87.1%	92.9	-52.9% (active)	4.41% (active)	75.9	96.8%	-58% (active)	11.2%
CC1=C(CCCOC(=O)[C@H](N)CC(C)C)C2=C(C)C3(CC3)[C@@](C)(O)C(=O)C2=C1	-15.6% (active)	35.2	29.3	-42.1% (active)	-19% (active)	-43% (active)		80%	80%	90%	3.99% (active)		4.85% (active)		2.81% (active)	-14% (active)	79	-74.2% (active)	52.3%	95.1%
COc1ccc2c(c1)c(-c1nc(-c3c[nH]c4ncccc34)cs1)cn2CCN1CCOCC1	61.3%	37.1	43.6	15.4%	42.3%	36.5%		41.6%	45.7%	22.3%	37.9%	82.9	28%	67.9	27.7%	59%	37.5	71.7%	61%	45.5%
Cc1cc(NC(=O)NCc2ccc(N3C(N)=NC(N)=NC3(C)C)cc2)ccc1S(=O)(=O)F	34.4%	53.5	33.6	80.1%	45.7%	89.2%		55.4%	42%		-4.46% (active)	10.8	39.2%	64.9	-51.3% (active)	67.6%	68.6	77.7%	24.7%	4.98% (active)
COC(=O)[C@@H](C)C[C@H](Cc1ccc(F)cc1)NC(=O)c1csc([C@@H](C[C@H](C(C)C)N(C)C(=O)[C@@H](NC(=O)[C@H]2CCCCN2C)C2CC2)OC(C)=O)n1	24.4%	43.2	31.6	55.8%	72.4%	34%		12.6%	17.8%	20.4%	22.4%		46%	29.1	30.7%	-25% (active)	41.1	9.1% (active)	-35.1% (active)	17.5%
Cn1cc(-c2csc(-c3cn(CCN4CCOCC4)c4ccccc34)n2)c2cccnc21	68.8%	55.1	77.4	34.9%	87.9%	63%		36.9%	29.9%	29.6%	29.5%	95.6	64.2%	105	61.8%	70%	78	85.1%	36.1%	63.6%
COC(=O)[C@@H](C)C[C@H](Cc1ccc2ccccc2c1)NC(=O)c1csc([C@@H](C[C@H](C(C)C)N(C)C(=O)[C@@H](NC(=O)[C@H]2CCCCN2C)C(C)C)OC(C)=O)n1	57.8%	46.1	33.5	23.1%	28%	4.23% (active)		24.2%	-2.64% (active)	23.3%	37.9%	77.6	53%	56.5	22.7%	55.8%	40.8	21.7%	9.43% (active)	6.75% (active)
CC1(C)C(C(=O)c2cn(CCCCF)c3ccccc23)C1(C)C	86.4%	88.7	103	95.2%	102%	115%		87.1%	77.8%	81.5%		103	107%	102	114%	105%	88.5	92.9%	76%	77.9%
COC(=O)[C@@H](C)C[C@H](Cc1ccccc1)NC(=O)c1csc([C@@H](C[C@H](C(C)C)N(C)C(=O)[C@@H](NC(=O)[C@H]2CCCCN2C)C(C(F)(F)F)C(F)(F)F)OC(C)=O)n1	34.5%	40.4	28.3	33.1%	28.5%	28.2%		4.93% (active)	5.94% (active)	11.2%	16.8%	39.6		16.4	20.2%	-42.5% (active)	17.6	-4.49% (active)	-33.7% (active)	5.49% (active)

From PubChem BioAssay (NCI)
